# Measured values from ChEMBL document CHEMBL1961873, “Compounds: GSK PKIS; Assays: Nanosyn kinase panel” (2012).
# How the values were obtained:
# [1] = test system: Tyrosine-protein kinase ABL1 (Homo sapiens), P00519 [T315I]; details: at 1 µM
# [2] = test system: Tyrosine-protein kinase ABL1 (Homo sapiens), P00519 [Y253F]; details: at 0.1 µM
# [3] = test system: Tyrosine-protein kinase ABL1 (Homo sapiens), P00519 [Y253F]; details: at 1 µM
# [4] = molecular target: Tyrosine-protein kinase ABL1 (Homo sapiens) (UniProt P00519); details: at 0.1 µM
# [5] = molecular target: Tyrosine-protein kinase ABL1 (Homo sapiens) (UniProt P00519); details: at 1 µM
# [6] = molecular target: ALK tyrosine kinase receptor (Homo sapiens) (UniProt Q9UM73); details: at 0.1 µM
# [7] = molecular target: ALK tyrosine kinase receptor (Homo sapiens) (UniProt Q9UM73); details: at 1 µM
# [8] = molecular target: Tyrosine-protein kinase ABL2 (Homo sapiens) (UniProt P42684); details: at 0.1 µM
# [9] = molecular target: Tyrosine-protein kinase ABL2 (Homo sapiens) (UniProt P42684); details: at 1 µM
# [10] = molecular target: Tyrosine-protein kinase receptor UFO (Homo sapiens) (UniProt P30530); details: at 0.1 µM
# [11] = molecular target: Tyrosine-protein kinase receptor UFO (Homo sapiens) (UniProt P30530); details: at 1 µM
# [12] = molecular target: Tyrosine-protein kinase Blk (Homo sapiens) (UniProt P51451); details: at 0.1 µM
# [13] = molecular target: Tyrosine-protein kinase Blk (Homo sapiens) (UniProt P51451); details: at 1 µM
# [14] = molecular target: T1, Cytoplasmic tyrosine-protein kinase BMX (Homo sapiens) (UniProt P51813); details: at 0.1 µM
# T1 sequence (whole entry): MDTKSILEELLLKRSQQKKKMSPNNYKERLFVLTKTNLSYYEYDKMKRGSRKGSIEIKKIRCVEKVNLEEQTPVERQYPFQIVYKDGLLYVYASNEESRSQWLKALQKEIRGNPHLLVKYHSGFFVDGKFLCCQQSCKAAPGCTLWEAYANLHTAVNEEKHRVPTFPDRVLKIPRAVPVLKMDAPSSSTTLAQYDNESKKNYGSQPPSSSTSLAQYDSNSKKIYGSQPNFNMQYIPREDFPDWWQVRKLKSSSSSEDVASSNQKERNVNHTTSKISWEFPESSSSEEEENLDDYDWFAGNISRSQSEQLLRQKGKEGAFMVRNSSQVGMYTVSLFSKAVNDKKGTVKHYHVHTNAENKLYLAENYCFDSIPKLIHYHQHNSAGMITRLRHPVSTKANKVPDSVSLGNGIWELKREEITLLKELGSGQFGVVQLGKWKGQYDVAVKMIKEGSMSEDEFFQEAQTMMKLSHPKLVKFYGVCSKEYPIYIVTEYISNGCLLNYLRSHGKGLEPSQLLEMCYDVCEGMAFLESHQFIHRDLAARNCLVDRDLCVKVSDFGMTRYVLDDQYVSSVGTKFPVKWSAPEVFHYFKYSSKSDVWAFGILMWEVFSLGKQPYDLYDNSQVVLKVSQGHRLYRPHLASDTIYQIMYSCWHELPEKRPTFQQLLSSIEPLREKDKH
# [15] = molecular target: T1, Cytoplasmic tyrosine-protein kinase BMX (Homo sapiens); details: at 1 µM
# [16] = molecular target: Protein-tyrosine kinase 6 (Homo sapiens) (UniProt Q13882); details: at 0.1 µM
# [17] = molecular target: Protein-tyrosine kinase 6 (Homo sapiens) (UniProt Q13882); details: at 1 µM
# [18] = molecular target: Tyrosine-protein kinase BTK (Homo sapiens) (UniProt Q06187); details: at 0.1 µM
# [19] = molecular target: Tyrosine-protein kinase BTK (Homo sapiens) (UniProt Q06187); details: at 1 µM
# [20] = molecular target: Tyrosine-protein kinase CSK (Homo sapiens) (UniProt P41240); details: at 0.1 µM;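 also: value given is the averaged percent inhibition of CSK kinase activity, from the GSK PKIS kinase inhibitor set screening panel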
# Tyrosine-protein kinase CSK (Homo sapiens), sequence (P41240 2-450 limits assumed): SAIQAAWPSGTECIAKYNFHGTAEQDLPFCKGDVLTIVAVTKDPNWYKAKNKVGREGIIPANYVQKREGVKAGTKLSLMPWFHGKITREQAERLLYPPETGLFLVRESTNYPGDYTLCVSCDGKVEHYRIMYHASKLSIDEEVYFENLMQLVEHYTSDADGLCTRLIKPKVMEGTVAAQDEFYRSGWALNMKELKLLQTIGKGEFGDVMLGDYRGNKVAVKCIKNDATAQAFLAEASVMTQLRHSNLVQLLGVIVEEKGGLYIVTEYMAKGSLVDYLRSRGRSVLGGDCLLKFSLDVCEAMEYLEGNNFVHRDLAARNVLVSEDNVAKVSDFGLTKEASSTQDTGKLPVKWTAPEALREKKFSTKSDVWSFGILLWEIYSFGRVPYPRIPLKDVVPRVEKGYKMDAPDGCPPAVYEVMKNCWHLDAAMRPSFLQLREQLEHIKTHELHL
# Tyrosine-protein kinase BTK (Homo sapiens), sequence (Q06187 whole entry): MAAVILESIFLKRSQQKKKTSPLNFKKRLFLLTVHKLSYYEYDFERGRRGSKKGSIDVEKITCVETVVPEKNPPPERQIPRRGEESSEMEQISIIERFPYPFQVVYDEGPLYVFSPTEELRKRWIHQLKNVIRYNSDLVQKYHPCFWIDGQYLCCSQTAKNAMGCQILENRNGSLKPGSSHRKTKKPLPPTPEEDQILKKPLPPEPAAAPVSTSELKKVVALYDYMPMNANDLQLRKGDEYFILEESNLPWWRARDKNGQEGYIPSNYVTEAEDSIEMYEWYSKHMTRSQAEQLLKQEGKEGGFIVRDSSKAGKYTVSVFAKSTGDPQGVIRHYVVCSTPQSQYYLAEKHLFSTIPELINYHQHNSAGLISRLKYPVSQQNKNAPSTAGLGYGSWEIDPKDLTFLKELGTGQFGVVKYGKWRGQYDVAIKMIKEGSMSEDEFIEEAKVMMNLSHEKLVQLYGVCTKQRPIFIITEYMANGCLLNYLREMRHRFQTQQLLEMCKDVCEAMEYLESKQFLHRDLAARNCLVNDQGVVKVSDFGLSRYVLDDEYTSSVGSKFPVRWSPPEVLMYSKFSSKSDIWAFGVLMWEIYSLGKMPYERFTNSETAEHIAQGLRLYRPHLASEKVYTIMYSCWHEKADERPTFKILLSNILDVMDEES
# ALK tyrosine kinase receptor (Homo sapiens), sequence (Q9UM73 19-1620 limits assumed): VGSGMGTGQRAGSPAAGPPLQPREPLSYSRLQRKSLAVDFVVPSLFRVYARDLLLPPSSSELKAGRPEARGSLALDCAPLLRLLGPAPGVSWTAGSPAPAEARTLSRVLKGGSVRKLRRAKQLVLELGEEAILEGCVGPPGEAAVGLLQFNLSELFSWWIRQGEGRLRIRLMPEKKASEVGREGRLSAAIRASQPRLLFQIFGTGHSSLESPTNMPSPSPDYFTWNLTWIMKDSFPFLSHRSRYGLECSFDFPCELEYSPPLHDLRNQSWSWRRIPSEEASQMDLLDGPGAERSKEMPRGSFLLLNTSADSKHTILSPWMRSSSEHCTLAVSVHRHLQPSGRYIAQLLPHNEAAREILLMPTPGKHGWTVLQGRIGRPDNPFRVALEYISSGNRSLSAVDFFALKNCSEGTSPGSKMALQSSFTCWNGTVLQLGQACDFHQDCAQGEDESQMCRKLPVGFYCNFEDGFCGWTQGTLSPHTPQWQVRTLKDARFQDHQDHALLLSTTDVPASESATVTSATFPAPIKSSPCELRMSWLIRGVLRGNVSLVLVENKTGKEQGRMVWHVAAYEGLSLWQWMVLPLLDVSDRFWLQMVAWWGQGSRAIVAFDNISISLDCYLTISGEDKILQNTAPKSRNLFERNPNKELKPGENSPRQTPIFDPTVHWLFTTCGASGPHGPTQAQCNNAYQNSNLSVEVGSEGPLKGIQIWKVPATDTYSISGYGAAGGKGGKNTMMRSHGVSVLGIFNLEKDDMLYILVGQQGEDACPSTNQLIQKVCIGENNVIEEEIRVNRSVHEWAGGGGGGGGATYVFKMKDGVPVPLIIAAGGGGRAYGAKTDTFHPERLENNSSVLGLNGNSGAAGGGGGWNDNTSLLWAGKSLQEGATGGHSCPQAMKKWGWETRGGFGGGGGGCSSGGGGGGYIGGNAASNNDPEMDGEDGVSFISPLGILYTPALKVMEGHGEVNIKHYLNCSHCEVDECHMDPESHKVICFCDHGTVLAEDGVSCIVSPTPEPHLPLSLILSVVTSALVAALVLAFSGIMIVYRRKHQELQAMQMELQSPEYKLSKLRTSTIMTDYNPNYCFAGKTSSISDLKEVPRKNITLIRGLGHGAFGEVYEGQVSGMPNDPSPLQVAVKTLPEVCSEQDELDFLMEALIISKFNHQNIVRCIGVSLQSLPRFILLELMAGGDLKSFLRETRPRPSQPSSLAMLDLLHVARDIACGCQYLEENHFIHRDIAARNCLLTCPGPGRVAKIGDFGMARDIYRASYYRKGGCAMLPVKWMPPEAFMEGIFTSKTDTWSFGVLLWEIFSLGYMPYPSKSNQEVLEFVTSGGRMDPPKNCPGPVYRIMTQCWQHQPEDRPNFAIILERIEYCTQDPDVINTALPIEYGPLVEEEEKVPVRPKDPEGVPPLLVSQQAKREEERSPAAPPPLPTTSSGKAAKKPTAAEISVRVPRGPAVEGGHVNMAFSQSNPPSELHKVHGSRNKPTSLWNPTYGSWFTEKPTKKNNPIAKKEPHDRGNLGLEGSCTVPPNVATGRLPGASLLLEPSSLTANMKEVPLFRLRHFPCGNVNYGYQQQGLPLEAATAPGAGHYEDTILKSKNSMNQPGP
# Tyrosine-protein kinase receptor UFO (Homo sapiens), sequence (P30530 whole entry): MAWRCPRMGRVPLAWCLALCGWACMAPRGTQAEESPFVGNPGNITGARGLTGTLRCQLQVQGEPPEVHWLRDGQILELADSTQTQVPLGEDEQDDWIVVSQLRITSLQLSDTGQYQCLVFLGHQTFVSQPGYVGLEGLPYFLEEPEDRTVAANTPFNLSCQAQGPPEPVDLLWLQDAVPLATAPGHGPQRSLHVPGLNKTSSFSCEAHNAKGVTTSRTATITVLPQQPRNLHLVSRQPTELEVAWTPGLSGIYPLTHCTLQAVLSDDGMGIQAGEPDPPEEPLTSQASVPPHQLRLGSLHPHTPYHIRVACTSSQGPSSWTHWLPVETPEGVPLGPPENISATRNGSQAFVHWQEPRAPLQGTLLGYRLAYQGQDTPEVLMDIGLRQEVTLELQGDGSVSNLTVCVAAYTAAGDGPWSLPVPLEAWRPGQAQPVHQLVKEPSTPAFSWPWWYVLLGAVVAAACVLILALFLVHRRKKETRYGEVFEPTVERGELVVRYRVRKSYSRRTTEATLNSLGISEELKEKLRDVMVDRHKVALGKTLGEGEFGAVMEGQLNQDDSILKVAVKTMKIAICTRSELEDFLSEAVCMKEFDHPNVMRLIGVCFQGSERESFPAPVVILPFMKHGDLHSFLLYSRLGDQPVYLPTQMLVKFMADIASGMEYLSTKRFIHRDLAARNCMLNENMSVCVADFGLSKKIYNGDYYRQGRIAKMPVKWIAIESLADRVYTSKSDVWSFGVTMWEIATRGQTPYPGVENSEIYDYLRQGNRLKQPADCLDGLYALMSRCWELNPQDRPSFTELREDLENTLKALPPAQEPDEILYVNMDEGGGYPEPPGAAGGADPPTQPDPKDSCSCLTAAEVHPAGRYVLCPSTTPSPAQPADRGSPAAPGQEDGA
# Protein-tyrosine kinase 6 (Homo sapiens), sequence (Q13882 whole entry, looked up): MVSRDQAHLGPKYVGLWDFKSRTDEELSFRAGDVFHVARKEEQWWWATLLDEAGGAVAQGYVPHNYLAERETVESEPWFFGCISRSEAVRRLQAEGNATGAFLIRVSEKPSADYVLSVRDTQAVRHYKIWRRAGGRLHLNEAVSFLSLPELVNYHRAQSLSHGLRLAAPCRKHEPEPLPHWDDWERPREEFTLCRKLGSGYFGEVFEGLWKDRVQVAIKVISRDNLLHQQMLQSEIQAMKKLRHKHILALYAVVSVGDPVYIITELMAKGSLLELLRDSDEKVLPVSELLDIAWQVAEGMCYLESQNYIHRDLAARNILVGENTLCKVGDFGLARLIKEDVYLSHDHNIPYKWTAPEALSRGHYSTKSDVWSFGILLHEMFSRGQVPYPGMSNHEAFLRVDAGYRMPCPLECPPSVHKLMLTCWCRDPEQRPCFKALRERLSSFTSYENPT
# Tyrosine-protein kinase Blk (Homo sapiens), sequence (P51451 2-505 limits assumed): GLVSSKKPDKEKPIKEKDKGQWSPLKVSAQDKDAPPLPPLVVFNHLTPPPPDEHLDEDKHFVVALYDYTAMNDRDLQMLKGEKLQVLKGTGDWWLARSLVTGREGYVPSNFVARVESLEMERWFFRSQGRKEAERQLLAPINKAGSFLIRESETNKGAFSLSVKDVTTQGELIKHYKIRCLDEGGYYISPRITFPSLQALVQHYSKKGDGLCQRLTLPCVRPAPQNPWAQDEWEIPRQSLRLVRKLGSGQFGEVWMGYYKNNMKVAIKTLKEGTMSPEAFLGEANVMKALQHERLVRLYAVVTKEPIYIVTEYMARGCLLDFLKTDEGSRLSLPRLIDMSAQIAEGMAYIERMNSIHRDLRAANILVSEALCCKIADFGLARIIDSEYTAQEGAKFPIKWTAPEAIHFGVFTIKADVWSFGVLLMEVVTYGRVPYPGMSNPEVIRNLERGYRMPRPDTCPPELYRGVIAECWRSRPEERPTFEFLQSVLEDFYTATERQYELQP
Structure (SMILES),inhibition [1],inhibition [2],inhibition [3],inhibition [4],inhibition [5],inhibition [6],inhibition [7],inhibition [8],inhibition [9],inhibition [10],inhibition [11],inhibition [12],inhibition [13],inhibition [14],inhibition [15],inhibition [16],inhibition [17],inhibition [18],inhibition [19],inhibition [20]
NS(=O)(=O)c1ccc(N/N=C2\C(=O)Nc3ccc(Cl)cc32)cc1,11.8%,1.42%,11.1%,2.16%,10.6%,1.16%,5.53%,5.17%,11.6%,-1.64%,-3.81%,2.51%,6.13%,-0.25%,4.68%,2.27%,5.96%,0.31%,0.56%,4.9%
CCn1c(-c2nonc2N)nc2c(C#CC(C)(C)O)nc(OCCNC)cc21,4.21%,1.69%,4.64%,4.99%,5.14%,2.7%,3.58%,1.91%,4.33%,-7.46%,-6.1%,1.45%,3.35%,3.16%,6.56%,5.42%,3.09%,-1.33%,-0.61%,1.36%
CS(=O)(=O)Nc1cccc(-c2ccc3c(NC(=O)C4CC4)n[nH]c3c2)c1,30.6%,1.55%,11.8%,1.81%,17.9%,0.61%,1.09%,2.46%,3.55%,0.1%,1.68%,0.09%,4.51%,4.15%,1.52%,-1.65%,-2.5%,0.45%,1.66%,-2.14%
Nc1nccc(-c2c(-c3ccc(F)cc3)nn3cc(C(F)(F)F)ccc23)n1,1.21%,1.01%,-0.43%,0.6%,0.4%,3.84%,5.16%,2.16%,3.62%,0.67%,5.17%,0.6%,1.08%,-1.09%,0.94%,1.57%,-4.29%,0.89%,0.4%,-0.9%
Cc1cc(O)cc(C)c1/C=C/c1cncc(C(=O)N(C)C)c1,1.49%,2.53%,14.2%,6.26%,17.9%,1.7%,3.57%,4.85%,12%,-0.49%,3.27%,2.94%,3.78%,-2.2%,5.69%,2.85%,6.32%,1.28%,1.08%,4.08%
CN1CCN(C(=O)c2ccc(NC(=O)Nc3ccc(N(C)c4ccnc(Nc5ccc(CS(C)(=O)=O)cc5)n4)cc3)cc2)CC1,61.5%,8.21%,48.1%,9.79%,43.9%,1.71%,10.3%,21.9%,56.5%,-3.75%,11.9%,2.76%,24.4%,19.1%,68%,-1.96%,13.5%,1.59%,16%,-1.19%
c1ccc(Cc2nc3ccc(Nc4ncnc5ccccc45)cc3[nH]2)cc1,4.4%,5.92%,6.3%,4.49%,11.3%,1.23%,5.36%,2.8%,9.97%,-5.03%,-3.16%,2.78%,7.6%,5.75%,5.59%,5.48%,5.84%,0.25%,1.7%,8.17%
NS(=O)(=O)c1ccc(NC=C2C(=O)Nc3ccc4ncsc4c32)cc1,61.6%,10.6%,48.7%,7.95%,44.8%,7.33%,32.2%,5.56%,31.4%,-4.15%,42.4%,8.34%,58.3%,6.93%,13.8%,3.25%,8.92%,0.4%,3.74%,2.77%
COc1cc(/C=N/Nc2ncnc3c2cnn3C(C)C)ccc1O,47.8%,37%,82.2%,23.3%,73.7%,0.72%,4.12%,16.7%,68.5%,-0.67%,-0.23%,4.73%,45%,2.71%,17.1%,1.02%,4.8%,-0.92%,0.84%,0.38%
NS(=O)(=O)c1ccc(-c2cc3ccncc3cc2OCc2ccccc2)cc1,3.49%,5.3%,3.98%,3.52%,7.38%,4.77%,15.5%,3.51%,6.27%,-5.69%,-1.13%,2.2%,3.91%,4.23%,4.75%,2.61%,5.54%,0.49%,-0.08%,4.58%
c1ccc(Nc2ncc(-c3ccccc3)o2)cc1,7.7%,5.14%,16.3%,4.09%,16.5%,2.99%,3.91%,5.2%,22.7%,-3.91%,-3.74%,1.98%,5.16%,1.56%,7.49%,3.8%,7.06%,-0.11%,0.49%,4.22%
NS(=O)(=O)c1cccc(Nc2cc(-c3ccc(F)cc3)n[nH]2)c1,9%,4.2%,17%,3.39%,12.4%,1.3%,2.54%,3.38%,9.78%,-0.57%,-3.83%,2.05%,6.41%,-2.37%,4.82%,1.68%,3.52%,0.73%,0.11%,4.6%
COC(=O)c1cncc(/C=C/c2c(C)cc(O)cc2C)c1,5.95%,13.9%,60.9%,11%,62.9%,2.92%,4.4%,12.5%,57.4%,-3.94%,-5.3%,3.73%,13.6%,4.1%,29.6%,11.4%,50.2%,1.9%,2.92%,4.04%
